Most compounds without a hit are left out; they make up all but 4% or so of the library.
TROY signal inh: inhibitors of TROY-driven NF-kB signaling, primary screen, Q293 LMP1-TROYcd cells, NF-kB luciferase, uHTS. Q293 LMP1-TROYcd NF-kB luciferase reporter, 4 h. inhibition, % at 10 µM. actives 0.98% (n = 360,000). AID 1347056, 2019;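 active = compounds whose plate-normalised and pattern-corrected inhibition of the luciferase reporter signal at the single screening dose is 50% or more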
CF NFkB block: inhibitors of PAF-induced NF-kB signaling, primary screen, cell-based, GFP fluorescence, uHTS; KKLEB NF-kB-GFP reporter, GFP fluorescence overnight; inhibition, % at 5 µM; actives 0.86% (n = 360,000); AID 588850, 2011;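 active = at least 50% inhibition at 5 µM, scaled per plate between neutral and stimulator controls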;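 also: PAF is a Pseudomonas aeruginosa culture filtrate used as stimulus; plate controls were PAF-stimulated DMSO wells for no effect and unstimulated DMSO wells for full effect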
HIF-2a block: HIF-2a reporter inhibitors, primary screen, luminescence, 786-0 RCC cells. 786-0 RCC cells HIF-2a reporter, luciferase luminescence, overnight. inhibition, % at 18.8 µM. actives 0.72% (n = 360,000). AID 624352, 2012;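 active = inhibition of the luminescence signal of 40% or more relative to plate controls, in a single-dose primary screen at 18.75 µM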
TWEAK Fn14 block: inhibitors of TWEAK-Fn14 signaling, primary screen, luciferase reporter cells, uHTS. actives 2% (n = 360,000). TWEAK-stimulated Fn14 reporter cells, luciferase luminescence, 8 h. AID 1159606, 2016. inhibition, % at 10 µM; in the data active = inhibition above about 50%
KKLEB cytotox: cytotoxicity in KKLEB CF airway cells, primary screen, cytotoxicity control for CF NF-kB inhibitor project, cell-based, uHTS, fluorescence assay plates; KKLEB CF airway cells viability, ATPlite luminescence, overnight; hits give low values; cells stimulated with P. aeruginosa culture filtrate; activity change (cytotoxicity), % at 5 µM; actives 0.36% (n = 360,000);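 active = corrected activity change at or below -50% at 5 µM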
Peg3 promoter: Peg3 promoter-driven luciferase inhibitors, primary screen, cell-based, HeLa, luciferase luminescence; HeLa PEG-Prom luciferase reporter, overnight; inhibition, % at 20 µM; actives 1.7% (n = 360,000);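 active = inhibition of at least 50% at 20 µM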
The depositor's hits bear a star.

Results for CCc1nc2c(OCc3ccc(C(=O)OC)cc3)cccn2c1N(C)C(=O)c1ccc(OC)cc1 ?
TROY signal inh: -11; CF NFkB block: 9; HIF-2a block: 5; TWEAK Fn14 block: 0; KKLEB cytotox: -10; Peg3 promoter: -5

What do the screens show for `CC(=O)Nc1ccc(C(=O)NNC(=O)c2ccccc2-n2cccc2)cc1`?
TROY signal inh: 4; CF NFkB block: -11; HIF-2a block: 7; TWEAK Fn14 block: -7; KKLEB cytotox: -25; Peg3 promoter: 6

What do the screens show for `COc1ccc(C(=O)c2coc3ccc(O)cc23)cc1`?
TROY signal inh: -9; CF NFkB block: 16; HIF-2a block: -134; TWEAK Fn14 block: 56*; KKLEB cytotox: 8; Peg3 promoter: -273

Results for COc1cccc2c1C(=O)c1c(O)c3c(c(O)c1C2=O)CC(O)(C(C)=O)CC3OC1CC(N(C)C)C(O)C(C)O1 (configuration not stated) ?
TROY signal inh: 61*; CF NFkB block: 77*; HIF-2a block: 14; TWEAK Fn14 block: 98*; KKLEB cytotox: -42; Peg3 promoter: 98*

Results for O=C(Nc1ccc(Cl)c([N+](=O)[O-])c1)C(Sc1ccccc1)c1ccccc1 (configuration not stated) ?
TROY signal inh: 55*; CF NFkB block: 50; HIF-2a block: 18; TWEAK Fn14 block: 94*; KKLEB cytotox: -8; Peg3 promoter: 53*

What do the screens show for `CCC(C)N1C(=O)S/C(=C/c2ccc(N3CCOCC3)cc2C)C1=O` (configuration not stated)?
TROY signal inh: 33; CF NFkB block: -20; HIF-2a block: -175; TWEAK Fn14 block: 51*; KKLEB cytotox: 8; Peg3 promoter: -276

Results for CC1=NN(c2ccc(C)cc2)C(=O)/C1=C\C=C\c1ccccc1 ?
TROY signal inh: -5; CF NFkB block: -10; HIF-2a block: 24; TWEAK Fn14 block: 94*; KKLEB cytotox: 13; Peg3 promoter: 46

Results for Cn1cnc([N+](=O)[O-])c1Cl ?
TROY signal inh: -3; CF NFkB block: 0; HIF-2a block: 18; TWEAK Fn14 block: -6; KKLEB cytotox: 4; Peg3 promoter: -17

How did COc1ccc(-c2nc(-c3ccc(NC(=O)c4ccc(Br)o4)cc3)no2)cc1OC do in these assays?
TROY signal inh: -57; CF NFkB block: -4; HIF-2a block: -166; TWEAK Fn14 block: -115; KKLEB cytotox: -6; Peg3 promoter: 54*

What do the screens show for `CC1CCN(c2ccccc2NC(=O)c2ccc(N3CCOCC3)c([N+](=O)[O-])c2)CC1`?
TROY signal inh: -10; CF NFkB block: 43; HIF-2a block: 8; TWEAK Fn14 block: -21; KKLEB cytotox: -54*; Peg3 promoter: 3

Results for COC(=O)c1nn(-c2ccc(OC)cc2)c(=O)cc1O ?
TROY signal inh: -5; CF NFkB block: -5; HIF-2a block: 9; TWEAK Fn14 block: -1; KKLEB cytotox: 11; Peg3 promoter: 0

How did COc1ccc(CNCCc2ccc(Cl)cc2)cc1OCc1ccccc1 do in these assays?
TROY signal inh: 4; CF NFkB block: 6; HIF-2a block: 12; TWEAK Fn14 block: 15; KKLEB cytotox: -5; Peg3 promoter: 78*

What do the screens show for `O=C(Nc1nc(-c2cc3ccccc3o2)cs1)c1ccc(S(=O)(=O)N2CCCC2)cc1`?
TROY signal inh: 39; CF NFkB block: 12; HIF-2a block: -37; TWEAK Fn14 block: 83*; KKLEB cytotox: -16; Peg3 promoter: -10

What do the screens show for `CC(NC(=O)CSc1nnc(CC(=O)Nc2ccc(Cl)c(Cl)c2)n1C)c1ccccc1` (configuration not stated)?
TROY signal inh: -8; CF NFkB block: 10; HIF-2a block: 16; TWEAK Fn14 block: 12; KKLEB cytotox: -7; Peg3 promoter: 16

Results for COC(=O)Cn1c(CN2CCOCC2)nc2c1c(=O)n(C)c(=O)n2C ?
TROY signal inh: -10; CF NFkB block: -20; HIF-2a block: 3; TWEAK Fn14 block: -6; KKLEB cytotox: 10; Peg3 promoter: 4
